Shown are actives, neighbours in structure and some others; about 2% of the full set was active somewhere.
CHT inh – human CHT choline transport inhibition; 0.86% of 310,000 active; AID 488975; B-score at 10 µM; Q9GZV3; CHT-expressing cells, membrane potential dye, choline response; stronger effect = lower value;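 active = B-score over 3 SD under the library average, and starting fluorescence ratio not unusually high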;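 note: choline stimulus applied at its EC90 after an EC20 pre-addition; B-score computed on integrated fluorescence ratio after choline addition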
Kir21 inh – inhibitors of mouse Kir2.1 inward-rectifier potassium channel; B-score at 10 µM; P35561; HEK293-Kir2.1, FluxOR thallium flux fluorescence; stronger effect = lower value; AID 1672; 0.85% of 310,000 active;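 active = fluorescence ratio B-score at or below minus 3 SD of library scores, with starting-brightness B-score within 2 SD, cut at about -4.2 in these data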;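 note: channel flux triggered by added potassium and thallium sulfate stimulus; B-score of peak minus minimum fluorescence over baseline after thallium stimulus; more negative B-score means stronger Kir2.1 block with less thallium influx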
Target sequence (P35561 whole entry, looked up): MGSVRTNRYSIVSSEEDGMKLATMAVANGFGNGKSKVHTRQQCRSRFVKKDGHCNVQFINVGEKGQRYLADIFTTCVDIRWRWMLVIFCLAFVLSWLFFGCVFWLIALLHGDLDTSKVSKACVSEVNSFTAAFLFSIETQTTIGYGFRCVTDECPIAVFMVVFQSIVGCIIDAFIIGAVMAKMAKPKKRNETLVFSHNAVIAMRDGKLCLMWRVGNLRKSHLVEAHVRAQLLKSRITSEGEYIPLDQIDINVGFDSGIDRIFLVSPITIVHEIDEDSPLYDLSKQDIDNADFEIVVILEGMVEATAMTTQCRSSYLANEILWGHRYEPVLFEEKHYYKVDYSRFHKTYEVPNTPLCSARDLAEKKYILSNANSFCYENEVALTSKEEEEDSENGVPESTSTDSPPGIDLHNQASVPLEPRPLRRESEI
TAG inh – reduces triacylglycerol accumulation in H9c2 cells; Nile Red lipid (TAG) fluorescence; cells loaded with 200 µM oleic acid; inhibition, % at 12.5 µM; 0.66% of 230,000 active; AID 651582;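 active = pattern-corrected inhibition of lipid staining of at least 50% with the nuclear-stain viability signal not falling by more than 50%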;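 note: 0% = DMSO wells and 100% = triacsin C control wells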
CHT allo act – allosterically activates the human high affinity choline transporter; B-score at 10 µM; AID 488977; 0.49% of 310,000 active; CHT-expressing cells, membrane potential dye, choline EC20; stronger effect = higher value; LV-AA mutant CHT in HEK293 cells; Q9GZV3;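 active = initial fluorescence not abnormally high and integrated response B-score, plate-corrected, over 3 SD above library mean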
Numbers without * were called inactive; i = inactive; . = not tested or not shown.

SMILES	CHT inh	Kir21 inh	TAG inh	CHT allo act
COC1C(CO)OC(n2c3c(Cl)cccc3c3c4c(c5c6cccc(Cl)c6[nH]c5c32)C(=O)NC4=O)C(O)C1O (stereo unspecified)	.	.	72*	.
CC(c1ccon1)N(C)C(=O)CCc1nnc(C2(c3ccc(Cl)cc3)CCC2)o1 (stereo unspecified)	i	-4.9*	3	i
CCN(CC)c1ccc(S(=O)(=O)N2CCOCC2)cc1NC(=O)CN1C(=O)NC2(CCC(C)CC2)C1=O (stereo unspecified)	i	0.55	-22	i
COc1ccc(C(=O)N(Cc2nc(-c3ccc(C)cc3)no2)C2CCCCC2)cc1OC	i	-1.5	.	i
COc1ccc(-c2[nH]ncc2CN2CCC(OCc3ccccc3)CC2)c(F)c1	i	-1.6	-7	i
Cc1ccc(NC2=Nc3ccccc3N3C2=Nc2c(c(C)nn2-c2ccccc2)C3c2ccc(O)c(O)c2)cc1 (stereo unspecified)	.	.	110*	.
CC(=O)Nc1c(-c2ccc3ccccc3c2)nc2ccccn12	i	0.58	.	i
CC1(C(=O)NS(=O)(=O)c2ccc(F)cc2F)CCN1C(=O)Cc1cc(F)ccc1F (stereo unspecified)	.	.	1	.
Cc1ccc(C(C)C)c(OCC(=O)NNC(=O)Nc2ccccc2)c1	i	-3	2	i
CCOc1ccc(C(C)=O)cc1COC(=O)c1ccc2c(c1)NC(=O)CS2	.	.	2	.
CCc1ccc(-c2cc(-c3n[nH]c(=S)n3CC)c3ccccc3n2)cc1	-11*	0.41	.	i
Cc1cc(Nc2ccccc2)nc2cc(O)ccc12	i	-5.2*	-7	i
CCN(Cc1ccccc1)C(=O)COC(=O)[C@@H]1CCCN1C(=O)c1cccs1	.	.	-2	.
Oc1cc(-c2ccc(N3CCCCC3)nc2)cc2cccnc12	.	.	104*	.
COc1ccc(CCNC(=O)COc2cccc(-n3cnnn3)c2)cc1	.	.	-13	.
O=C1/C(=C\c2ccc(Cl)c(Cl)c2)CN(C(=O)CCN2CCOCC2)C/C1=C/c1ccc(Cl)c(Cl)c1	.	.	63*	.
O=C(CN1C(=O)NC2(CCCCC2)C1=O)Nc1cc(C(F)(F)F)ccc1N1CCOCC1	.	.	-4	.
NC(N)=NN=C1CCCCCCCCCCC1	i	-11*	-14	i
Cc1cccc(Cn2c(N3CCN(CCO)CC3)nc3c2c(=O)[nH]c(=O)n3C)c1	i	0.18	.	i
COc1cc(CNC2CCCC2)cc(Cl)c1OCc1ccc(F)cc1	i	-5*	-8	i
O=C(COC(=O)COc1cccc(F)c1)Nc1nc2ccccc2s1	.	.	-7	.
CC(=NNc1nc2ccccc2o1)c1ncccn1	.	.	51*	.
COC(=O)[C@@H](NS(=O)(=O)c1ccc(F)cc1Br)C(C)C	.	.	-20	.
O=C(N/N=C/c1cc(Br)ccc1O)c1ccncc1	i	1.7	56*	i
COc1ccc2nc(-c3ccccn3)[nH]c2c1	i	0.69	70*	i
SMILES	CHT inh	Kir21 inh	TAG inh	CHT allo act
CC(C(=O)NCCCn1ccnc1)(c1ccccc1)c1ccccc1	i	0.6	9	i
COCC(=O)N(C)c1nnc(-c2ccccn2)s1	i	0.07	-26	i
CCCCCN(C(=O)CCC(=O)OCC(=O)N1CCCCC1)c1c(N)n(CCCC)c(=O)[nH]c1=O	i	0.17	-13	i
COc1ccccc1C1CCN(Cc2ccc(Cl)c(Cl)c2)CC1	i	-0.37	.	i
O=C(c1ccccc1)c1ccc(OCC(O)CNCc2cccc(Cl)c2)cc1 (stereo unspecified)	i	-8.4*	.	i
COc1ccccc1CCC(=O)Nc1ccc2c(c1)c(=O)n(C)n2Cc1ccc(F)cc1	.	.	34	.
COc1ccc(CN(C)C(=O)c2sccc2-c2ccccc2)c(OC)c1	i	-2.1	-30	i
COCCn1c(C)cc(C(=O)COC(=O)/C=C/c2c(C)nn(C3CCS(=O)(=O)C3)c2Cl)c1C (stereo unspecified)	i	1.3	1	i
C[C@H](CO)N1C[C@H](C)[C@H](CN(C)Cc2ccccc2)Oc2c(NC(=O)Nc3ccc(F)cc3)cccc2C1=O	.	.	28	.
COc1ccccc1-c1c(C)oc2cc(OC(=O)c3ccco3)ccc2c1=O	i	-9.2*	.	i
CSc1ccc(COC(=O)c2cc([N+](=O)[O-])ccc2N2CCOCC2)cc1	i	-0.53	34	6.3*
Cc1ccc(NC(=O)CNNC(=O)c2cccc([N+](=O)[O-])c2)cc1[N+](=O)[O-]	.	.	-2	.
N#Cc1cc(C#N)c(SCC(=O)N2CC(=O)Nc3ccccc32)nc1N	.	.	6	.
COCCN1Cc2cccc(C(=O)NCCCN3CCCC3=O)c2C1=O	i	-0.02	8	i
S=C(NCCN(C1CCCCC1)C1CCCC1)Nc1cccc(Cl)c1	i	-4.5*	.	i
Cc1ccc2c(c1C)NC(=O)C21N2CCCC2C(C(=O)c2ccc3ccccc3c2)C12C(=O)Nc1ccccc12 (stereo unspecified)	.	.	14	.
CCc1nnc(NC(=O)c2ccc(OC)c(S(=O)(=O)N3CCCC3)c2)s1	.	.	-6	.
CC(NCC(O)COCCC12CC3CC(CC(C3)C1)C2)c1ccccc1 (stereo unspecified)	i	-12*	.	i
O=C1c2cccc(Sc3ccccc3)c2C(=O)c2c(Sc3ccccc3)cccc21	i	1.2	78*	i
Cc1cccc(-c2nc3ccccc3c(=O)n2N)c1	i	0.68	.	i
Cc1cccc(OC(C)C(=O)N2CCCc3ccccc32)c1 (stereo unspecified)	i	-5.2*	.	i
CN(Cc1ccc(C#CCCO)cc1)CC1CCCN(CCc2ccc(Cl)cc2)C1 (stereo unspecified)	i	-9.4*	.	i
CN1c2ccccc2C(C)(C)[C@]12C=Cc1cc(O)ccc1O2	i	-5.9*	.	i
COc1cccc(CNc2ccc(C)c(Cl)c2)c1	i	1.4	.	i
CCCCn1cc2c(c1-c1cccc(C)c1)c(=O)n(C)c(=O)n2C	i	0.37	4	i
SMILES	CHT inh	Kir21 inh	TAG inh	CHT allo act
Cc1cc(N2CCN(c3ccc(F)cc3)CC2)nc2cc(O)ccc12	i	-0.17	-26	i
O=C(O)c1cc(-n2nnnc2SCc2ccc([N+](=O)[O-])cc2)ccc1Cl	i	1.1	.	i
COc1ccc(Cl)cc1NC(=O)CCc1nc(-c2ccccc2F)no1	i	1.1	-4	i
Cn1c(=O)c(Cc2ccccc2)c(O)c2ccccc21	i	-2.1	.	i
Nc1nnc(-c2ccc(F)cc2)s1	i	0.36	.	i
O=C(N1CCN(c2ccccn2)CC1)N1c2ccccc2Sc2ccccc21	i	1.2	58*	i
O=C1/C(=N\S(=O)(=O)c2cccs2)C([n+]2ccccc2)=C([O-])c2ccccc21	i	0.57	76*	i
COc1ccccc1CN(C)C(=O)c1cc(-c2cccs2)nc2ccccc12	i	-0.76	.	i
CCN(C(=O)CSc1nnc(-c2ccc(C)cc2)n1N)c1c(N)n(Cc2ccccc2)c(=O)[nH]c1=O	.	.	-9	.
CC(C)CCN1CCC(n2nccc2NC(=O)C2CCOC2)CC1 (stereo unspecified)	i	1.5	.	i
Cc1ccc2nc(Cl)c3cc(C(=O)N(CCN(C)C)Cc4ccco4)sc3c2c1	i	-4.5*	.	i
COc1ccc(C[C@H]2CN3C(=NC[C@@H]3C(C)C)N2CCNC(=O)CCC2CCCCC2)cc1	i	-6.3*	42	i
O=C(Nc1nc(-c2ccccn2)cs1)c1ccccc1-n1cnnn1	i	-0.05	51*	i
